Values joined by “and” are separate entries in the source; they are usually repeats but may differ in a detail not shown here. Equal values may be shown once. Records with an inconclusive call do not appear. Active and inactive are the calls of the source. The call rests on the fitted dose curve; in most records, active means well fitted curve in the direction sought with a large enough effect in the repeat runs; inconclusive means weak or mixed curves; inactive means no such curve, though single readings can be large; an effect the other way counts as inactive or inconclusive.
Key:
[1] = qHTS RealTime-Glo MT Cell Viability Assay in HepG2 cells - 8 hour (AID 1224873); further: nearly all actives have a fitted effect of over 55% in size; further: potency means the concentration at half of the fitted maximal effect
Summary of the method: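 HepG2 cells (600/well) mixed with RealTime-Glo MT reagent, settled 5 h at 37 C/5% CO2 before compound addition. Nonlytic NanoLuc luminescence from viable-cell prosubstrate reduction read repeatedly during 40 h treatment at 37 C.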

[2] = qHTS RealTime-Glo MT Cell Viability Assay in HEK293 cells - 40 hour (AID 1224874); conditions: RealTime-Glo luminescence; max response: hits give low values; further: nearly all actives have a fitted effect of over 50% in size; further: potency means the concentration at half of the fitted maximal effect
Summary of the method: (§1)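 Cells were seeded together with NanoLuc luciferase and a prosubstrate that viable cells reduce to a luciferase substrate. After a 5 h incubation at 37 C/5% CO2, compounds were added and luminescence was measured repeatedly during 40 h of treatment.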

[3] = A CellTox Green Cytotoxicity Assay to monitor cytotoxicity in HEK293 cells - 24 hour (AID 1224875); further: nearly all actives have a fitted effect of over 45% in size; further: potency means the concentration at half of the fitted maximal effect; on activity change: series mostly up to about 77 µM
Summary of the method: (§2)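 Nonlytic real-time cytotoxicity: HEK293 + CellTox Green reagent plated, 5 h preincubation, pintool compound addition (23 nL in DMSO), 37 C for 40 h, fluorescence measured at successive time points.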

[4] = A CellTox Green Cytotoxicity Assay to monitor cytotoxicity in HepG2 cells - 16 hour (AID 1224876); further: nearly all actives have a fitted effect of over 45% in size; further: potency means the concentration at half of the fitted maximal effect
Summary of the method: (§3)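 Read-out is fluorescence of a cyanine dye excluded from live cells that stains DNA of dead HepG2 cells, with signal proportional to cytotoxicity. Plates were read at 0, 8, 16, 24, 32 and 40 h after compound addition.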

[5] = qHTS RealTime-Glo MT Cell Viability Assay in HepG2 cells - 32 hour (AID 1224877); further: nearly all actives have a fitted effect of over 55% in size; further: potency means the concentration at half of the fitted maximal effect
Summary of the method: (§4)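 Viability was tracked continuously by NanoLuc luminescence from prosubstrate reduced by living HepG2 cells, at successive time points over 40 h of compound exposure. Cells with reagent were preincubated 5 h at 37 °C before compound addition.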

[6] = A CellTox Green Cytotoxicity Assay to monitor cytotoxicity in HepG2 cells - 24 hour (AID 1224878); further: nearly all actives have a fitted effect of over 45% in size; further: potency means the concentration at half of the fitted maximal effect
Summary of the method: as §3

[7] = A CellTox Green Cytotoxicity Assay to monitor cytotoxicity in HepG2 cells - 40 hour (AID 1224879); further: nearly all actives have a fitted effect of over 40% in size; further: potency means the concentration at half of the fitted maximal effect
Summary of the method: as §3

[8] = qHTS RealTime-Glo MT Cell Viability Assay in HEK293 cells - 0 hour (AID 1224880); further: top concentration of the series differs between compounds; nearly all actives have a fitted effect of over 45% in size
Summary of the method: as §1

[9] = A CellTox Green Cytotoxicity Assay to monitor cytotoxicity in HepG2 cells - 0 hour (AID 1224882); further: nearly all actives have a fitted effect of over 35% in size; further: potency means the concentration at half of the fitted maximal effect
Summary of the method: as §3

[10] = A CellTox Green Cytotoxicity Assay to monitor cytotoxicity in HepG2 cells - 32 hour (AID 1224883); further: nearly all actives have a fitted effect of over 50% in size; further: potency means the concentration at half of the fitted maximal effect
Summary of the method: as §3

[11] = A CellTox Green Cytotoxicity Assay to monitor cytotoxicity in HEK293 cells - 8 hour (AID 1224884); further: nearly all actives have a fitted effect of over 35% in size; further: potency means the concentration at half of the fitted maximal effect
Summary of the method: as §2

[12] = qHTS RealTime-Glo MT Cell Viability Assay in HepG2 cells - 16 hour (AID 1224885); further: nearly all actives have a fitted effect of over 50% in size
Summary of the method: as §4

[13] = qHTS RealTime-Glo MT Cell Viability Assay in HEK293 cells - 24 hour (AID 1224886); further: nearly all actives have a fitted effect of over 50% in size; further: potency means the concentration at half of the fitted maximal effect; on activity change, negative = cytotoxicity: top concentration of the series differs between compounds
Summary of the method: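 Viability tracked continuously by luminescence as live cells reduce a prosubstrate for NanoLuc; HEK293 cells preincubated 5 h, compound-treated at 37 C, and read at 0, 8, 16, 24, 32 and 40 h.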

[14] = qHTS RealTime-Glo MT Cell Viability Assay in HEK293 cells - 8 hour (AID 1224887); further: nearly all actives have a fitted effect of over 50% in size; further: potency means the concentration at half of the fitted maximal effect; on activity change, negative = cytotoxicity: top concentration of the series differs between compounds
Summary of the method: as §1

[15] = A CellTox Green Cytotoxicity Assay to monitor cytotoxicity in HEK293 cells - 16 hour (AID 1224888); further: nearly all actives have a fitted effect of over 35% in size; further: potency means the concentration at half of the fitted maximal effect
Summary of the method: as §2

[16] = qHTS RealTime-Glo MT Cell Viability Assay in HepG2 cells - 0 hour (AID 1224889); further: nearly all actives have a fitted effect of over 50% in size
Summary of the method: as §4

[17] = A CellTox Green Cytotoxicity Assay to monitor cytotoxicity in HepG2 cells - 8 hour (AID 1224890); further: nearly all actives have a fitted effect of over 45% in size; further: potency means the concentration at half of the fitted maximal effect
Summary of the method: as §3

[18] = qHTS assay to identify small molecule antagonists of the estrogen receptor alpha (ER-alpha) signaling pathway using the BG1 cell line in the presence of 0.1 nM 17-beta-estradiol - cell viability counter screen (AID 1259241); further: nearly all actives have a fitted effect of over 40% in size
Summary of the method: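 Measures cytotoxicity alongside the ER-alpha antagonist readout: VM7Luc4E2 cells, charcoal-stripped serum, 0.1 nM 17beta-estradiol final, 22 hr compound incubation at 37C, CellTiter-Fluor fluorescence.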

[19] = qHTS assay to identify small molecule antagonists of the androgen receptor (AR) signaling pathway using the MDA cell line in the presence of 0.5 nM R1881 - cell viability counter screen (AID 1259242); further: nearly all actives have a fitted effect of over 45% in size
Summary of the method: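 Counter screen for cytotoxicity run in the same wells as the AR antagonist reporter screen: MDA-kb2 cells were treated 16 hr with test compounds and 0.5 nM R1881, then live-cell protease activity was measured by fluorescence.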

[20] = A CellTox Green Cytotoxicity Assay to monitor cytotoxicity in HEK293 cells - 32 hour (AID 1224881); further: nearly all actives have a fitted effect of over 40% in size; further: potency means the concentration at half of the fitted maximal effect
Summary of the method: as §2
On the % scale 0 is the no-effect control and ±100 the full control effect.

O=C(O)CCN(C1(C(=O)NO)CCCC1)S(=O)(=O)c1ccc(Oc2ccc(F)cc2)cc1
inactive: Potency [1] | max response [2] 9.57% | Potency [3] | Potency [4] | Potency [5] | Potency [6] | Potency [7] | Potency [8] | Potency [9] | Potency [10] | Potency [11] | Potency [12] | Potency [13] | Potency [14] | Potency [15] | Potency [16] | Potency [17] | Potency [18] | Potency [19]

C=CC(=O)OCCOC(=O)C=C
inactive: Potency [1] | Potency [3] | Potency [4] | Potency [5] | Potency [7] | Potency [8] | Potency [9] | Potency [10] | Potency [11] | Potency [12] | Potency [14] | Potency [15] | Potency [16] | Potency [18] | Potency [19]
active: Potency [2] 49 µM | Potency [13] 43.6 µM

CC(C(=O)O)c1ccc2c(c1)[nH]c1ccc(Cl)cc12 (stereo unspecified)
inactive: Potency [1] | max response [2] 1.73% | Potency [3] | Potency [4] | Potency [5] | Potency [6] | Potency [7] | Potency [20] | Potency [9] | Potency [10] | Potency [11] | Potency [12] | Potency [13] | Potency [14] | Potency [15] | Potency [16] | Potency [17] | Potency [18] | Potency [19]

Nc1ccc(Oc2ccc(Cl)cc2)cc1
active: Potency [2] 21.4 µM | Potency [13] 24 µM
inactive: Potency [1] | Potency [3] | Potency [4] | Potency [5] | Potency [6] | Potency [8] | Potency [20] | Potency [9] | Potency [10] | Potency [11] | Potency [12] | Potency [15] | Potency [16] | Potency [17] | Potency [18]

O=[N+]([O-])c1ccc(F)c(Cl)c1
inactive: Potency [1] | max response [2] 14.6% | Potency [3] | Potency [4] | Potency [5] | Potency [7] | Potency [8] | Potency [20] | Potency [9] | Potency [10] | Potency [11] | Potency [12] | Potency [13] | Potency [14] | Potency [15] | Potency [16] | Potency [17] | Potency [18] | Potency [19]

CCOc1ccc2ccccc2c1C(=O)N[C@@H]1C(=O)N2[C@@H]1SC(C)(C)[C@@H]2C(=O)O
inactive: Potency [1] | max response [2] 1.12% | Potency [3] | Potency [4] | Potency [5] | Potency [6] | Potency [7] | Potency [8] | Potency [20] | Potency [10] | Potency [11] | Potency [12] | Potency [14] | Potency [15] | Potency [16] | Potency [18] | Potency [19]

CCCCCCCCCCCCCCCC[N+](C)(C)CC
inactive: Potency [8] | Potency [9] | Potency [16] | Potency [18]
active: Potency [1] 55.1 µM | Potency [2] 4.38 µM and 3.38 µM | Potency [3] 43.8 µM and 23.9 µM | Potency [4] 49.1 µM and 23.9 µM | Potency [5] 21.9 µM and 21.3 µM | Potency [6] 24.6 µM and 21.3 µM | Potency [20] 39 µM and 21.3 µM | Potency [10] 17.4 µM and 19 µM | Potency [11] 55.1 µM and 23.9 µM | Potency [13] 8.74 µM and 4.77 µM | Potency [14] 21.9 µM | Potency [15] 55.1 µM | Potency [17] 55.1 µM and 19 µM

Cc1c(N)cccc1C(F)(F)F
inactive: Potency [1] | max response [2] -0.691% | Potency [3] | Potency [4] | Potency [5] | Potency [6] | Potency [8] | Potency [20] | Potency [9] | Potency [10] | Potency [11] | Potency [12] | Potency [13] | Potency [14] | Potency [15] | Potency [16] | Potency [17] | Potency [18]

O=C1CCCCCCCCCCCCCCCO1
inactive: Potency [1] | max response [2] 4% | Potency [5] | Potency [8] | Potency [12] | Potency [13] | Potency [14] | Potency [16] | Potency [18]
active: Potency [3] 24.5 µM | Potency [4] 43.6 µM | Potency [7] 43.6 µM | Potency [20] 24.5 µM | Potency [9] 38.9 µM | Potency [10] 43.6 µM | Potency [11] 43.6 µM | Potency [15] 24.5 µM | Potency [17] 43.6 µM

O=C1C(c2[nH]c3ccc(S(=O)(=O)O)cc3c2O)=Nc2ccc(S(=O)(=O)O)cc21
inactive: Potency [1] | max response [2] 10.2% | Potency [3] | Potency [4] | Potency [5] | Potency [6] | Potency [7] | Potency [8] | Potency [20] | Potency [9] | Potency [10] | Potency [12] | Potency [14] | Potency [15] | Potency [17] | Potency [18] | Potency [19]

C[C@@H](O)[C@H](N)C(=O)O
inactive: viability change, negative = cytotoxic [1] 1.46% [at 15.8 µM] | max response [2] -1.76% | activity change [3] -4.79% [at 15.8 µM, hits give high values] | cytotoxicity increase [4] 6.33% [at 15.8 µM] | activity change, negative = cytotoxic [5] -3.46% [at 15.8 µM] | cytotoxicity [6] 5.91% [at 15.8 µM] | cytotoxicity increase [7] 7.81% [at 15.8 µM] | activity change, negative = cytotoxicity [8] -2.75% [at 15.8 µM] | cytotoxicity increase [20] -5.17% [at 15.8 µM] | cytotoxicity [9] 7.45% [at 15.8 µM] | cytotoxicity increase [10] 4.24% [at 15.8 µM] | activity change, negative = cytotoxicity [13] 0.683% [at 15.8 µM] | activity change, negative = cytotoxicity [14] -0.878% [at 15.8 µM] | activity change [15] -2.81% [at 15.8 µM, hits give high values] | activity change, negative = cytotoxicity [16] 0.322% [at 15.8 µM] | cytotoxicity increase [17] 6.73% [at 15.8 µM] | activity change, negative = cytotoxicity [18] -3.81% [at 19 µM] | viability change, negative = cytotoxic [19] 0.742% [at 19 µM]

Source: PubChem BioAssay (Tox21)
